Compound activity from PubChem.
PDI inh: inhibitors of human PDI, primary screen, biochemical, turbidity, single point, plate reader. inhibition, % at 10 µM. PDI insulin aggregation turbidity, A650, 90 min. 350,000 compounds, 0.052% hits;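 active = mean inhibition across replicates of 30% or more, whatever share of single replicates reach that level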
ERAP1 inh: human ERAP1 aminopeptidase inhibitors, primary screen, biochemical, single point, plate reader | Endoplasmic reticulum aminopeptidase 1 (Homo sapiens), Q9NZ08 | recombinant ERAP1, Leu-AMC fluorescence, 60 min | inhibition, % at 10.7 µM | 340,000 compounds, 0.15% hits | AID 652197, 2013;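 active = mean replicate inhibition of at least 30%, or all replicates individually reaching that 30% level; inactive = mean below 30% and not every replicate reaching it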;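 also: 0% = neutral control wells and 100% = L-leucinethiol positive control wells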
MLL AF4-AF9 inh: inhibitors of AF4 peptide binding to AF9, primary screen, biochemical, AlphaScreen, biotin-AF4 peptide, FLAG-AF9, single point; Protein AF-9 (Homo sapiens), P42568; inhibition, % at 10 µM; 350,000 compounds, 0.47% hits;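 active = every replicate reaching a set inhibition limit, whatever the replicate mean, cut at about 25% in these data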;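 also: 0% = plate neutral control median and 100% = total signal loss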
Target sequence (P42568 whole entry, looked up): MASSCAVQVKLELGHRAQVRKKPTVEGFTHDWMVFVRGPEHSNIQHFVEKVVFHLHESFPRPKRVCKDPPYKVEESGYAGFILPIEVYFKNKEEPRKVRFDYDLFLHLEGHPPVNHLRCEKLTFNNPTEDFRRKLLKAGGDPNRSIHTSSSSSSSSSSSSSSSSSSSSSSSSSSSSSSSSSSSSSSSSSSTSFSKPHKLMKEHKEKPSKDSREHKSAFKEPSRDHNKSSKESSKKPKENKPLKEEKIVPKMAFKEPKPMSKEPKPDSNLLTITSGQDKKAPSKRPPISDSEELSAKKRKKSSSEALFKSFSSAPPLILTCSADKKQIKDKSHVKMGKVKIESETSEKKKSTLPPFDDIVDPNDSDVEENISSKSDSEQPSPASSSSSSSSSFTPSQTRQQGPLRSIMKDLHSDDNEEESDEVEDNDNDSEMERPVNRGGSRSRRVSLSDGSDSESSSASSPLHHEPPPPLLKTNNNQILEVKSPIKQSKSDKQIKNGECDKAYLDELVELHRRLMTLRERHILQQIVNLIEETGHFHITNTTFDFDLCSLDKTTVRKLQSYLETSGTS
ERp5 inh: inhibitors of ERp5-driven insulin aggregation, primary screen, biochemical, turbidity, absorbance 650 nm, single point; Protein disulfide-isomerase A6 (Homo sapiens), Q15084; inhibition, % at 9.99 µM; AID 651711, 2012; 350,000 compounds, 0.05% hits; 90 min;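 active = mean replicate inhibition above about 25%, with every replicate also reaching it, limit read from the data, passing the limit was not always enough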
DENV2 CPE: inhibitors of DENV2 cytopathic effect, primary screen, cell-based, plate reader, single concentration; DENV2-infected cells, cytopathic effect rescue; CPE inhibition, % at 9.99 µM; 350,000 compounds, 1.7% hits; in the data active = CPE inhibition above about 20%, passing the limit was not always enough; tested in BHK-21 cells;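 also: 0% = median of neutral control wells and 100% = median of positive control wells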
* hit, by the source's call; ? = inconclusive; · = not tested or not shown; ! = repeats disagree. A selection: hits, their analogues and other compounds. The true share with any hit is near 1.8%.

SMILES	PDI inh	ERAP1 inh	MLL AF4-AF9 inh	ERp5 inh	DENV2 CPE
CN1Cc2c(N3CCOCC3)nc3sc(C(=O)c4ccc(Br)cc4)c(N)c3c2CC1(C)C	-9	2	30*	1	-19
NC(=O)[C@H]1[C@@H]2C(=O)O[C@@H](c3ccccc3)[C@@H](c3ccccc3)N2[C@@H](c2ccccc2OCCO)[C@]12C(=O)Nc1ccc(C#CC3(O)CCCCCC3)cc12	·	3	1	-4	-5
CCNC(=O)C[C@H]1CC[C@@H]2[C@@H](COc3ccc(NC(C)=O)cc3C(=O)N2C)O1	·	1	-20	-2	-10
CCCCOC(=O)CSc1nnc(N)s1	5	·	·	·	·
CO[C@@H]1CN(C)C(=O)c2ccc(NC(=O)c3cccc(F)c3)cc2OC[C@@H](C)NC[C@H]1C	·	-4	-2	0	31*
CN1C(=O)c2cc(NC(=O)c3ccc(F)cc3)ccc2OC[C@@H]2O[C@@H](CC(=O)O)CC[C@@H]21	·	2	-1	0	-4
CC(C)(C)C1CCC(OC(=O)C[N+]2(C)CCCC2)CC1 (configuration not stated)	1	41*	-5	2	4
Cc1ccc(S(=O)(=O)N(C)C[C@H]2Oc3ccc(NC(=O)Nc4ccc(F)cc4)cc3CC(=O)N([C@H](C)CO)C[C@@H]2C)cc1	·	-3	2	2	80*
CCCC(=O)Nc1ccc2c(c1)OC[C@@H](C)N(C(=O)CN1CCOCC1)C[C@@H](C)[C@H](OC)CN(C)C2=O	·	1	-3	0	21*
CC1(C)Oc2cc(N)c([N+](=O)[O-])cc2O1	8	·	·	·	·
C=CC[C@@H](CC(=O)N[C@H](CO)Cc1ccccc1)C(=O)N[C@@H](COC(=O)[C@H](CC=C)CC(=O)OC(C)(C)C)Cc1ccccc1	-8	-3	-3	2	79*
C[C@H](CO)N1C[C@H](C)[C@@H](CN(C)S(=O)(=O)CC(F)(F)F)OCc2ccccc2-c2c(n(C)c3ccccc23)C1=O	·	-1	3	20	-2
O=C(Cc1ccccn1)N1CC2(C1)[C@H](c1ccccc1)[C@@H](CO)N2C(=O)c1ccncc1	·	-3	-3	2	45*
CO[C@@H]1CN(C)C(=O)c2ccc(NC(=O)C3CCC3)cc2OC[C@H](C)NC[C@@H]1C	·	0	-1	1	34*
CCC1=C(OC(=O)N(CC)CC)N2C(=O)OC(=NCCOC)[C@]2(Cc2ccccc2)[C@H]2C1=CC[C@H]1C(=O)N(CC)C(=O)[C@H]12	0	-1	·	-2	21*
COc1ccc2c3c([nH]c2c1)[C@@H](CO)N(Cc1ccccn1)CC31CN(Cc2cccc(F)c2)C1	·	·	12	·	16
CC(=O)Nc1ccc2c(c1)C(=O)N(C)[C@@H]1CC[C@@H](CC(=O)N3CCc4ccccc4C3)O[C@@H]1CO2	·	·	·	·	5
C[C@H]1CN([C@@H](C)CO)C(=O)Cc2cc(NC(=O)CCN3CCOCC3)ccc2O[C@H]1CN(C)Cc1ccc(-c2ccccc2)cc1	·	2	9	-5	16
C[C@@H]1CCCCO[C@@H](CN(C)S(C)(=O)=O)[C@@H](C)CN([C@H](C)CO)C(=O)c2cc(NC(=O)c3ccccc3)ccc2O1	·	-1	-1	-2	85*
Cc1ccc(C(=O)Cn2c3[n+](c4ccccc42)CC(O)CS3)cc1 (configuration not stated)	-2	-3	-6	2	0
Cc1ccccc1-c1cnc(C(O)c2cccc(C)c2C)[nH]1 (configuration not stated)	0	-1	0	5	21*
CO[C@H]1CN(C)C(=O)c2ccc(NC(=O)CC(F)(F)F)cc2OC[C@@H](C)N(C(=O)C2CC2)C[C@@H]1C	·	2	-2	7	3
Cc1noc(C)c1S(=O)(=O)N(C)C[C@@H]1OCCCC[C@H](C)Oc2ccc(NC(=O)NC(C)C)cc2C(=O)N([C@@H](C)CO)C[C@H]1C	·	3	-2	-7	-11
CCCN1C[C@H](C)[C@H](OC)CN(C)C(=O)c2ccc(NC(=O)CC(F)(F)F)cc2OC[C@H]1C	·	-2	-3	11	13
CC(C)NC(=O)C1C(c2ccc(C(F)(F)F)cc2)=Nc2ccccc2N1C(=O)c1ccco1 (configuration not stated)	·	44*	5	2	-13
SMILES	PDI inh	ERAP1 inh	MLL AF4-AF9 inh	ERp5 inh	DENV2 CPE
COC(=O)[C@]1(Sc2ccc(OC)cc2)CC(=O)N[C@@H]1c1ccccc1	·	·	-2	-5	72*
COC(=O)C[C@@H]1C=C[C@@H](NS(=O)(=O)c2ccc(OC)cc2)[C@@H](CO)O1	·	-1	-3	5	23*!
O=C(C[C@H]1C[C@H]2c3cc(NC(=O)C4CCOCC4)ccc3O[C@H]2[C@@H](CO)O1)NCc1ccccn1	·	-1	0	-8	-1
NC(=O)c1cc2cc(Cl)ccc2oc1=O	-8	·	·	·	·
CCC(=O)N1[C@H](CNC(C)=O)[C@H](c2ccc(-c3cccc(F)c3)cc2)[C@@H]1CO	·	-2	-1	3	-8
COc1cc(C=C2C(=O)C=CC2=O)ccc1O	·	53*	-12	-2	-2
COc1ccccc1C(=O)N1C[C@@H]2[C@H](c3ccccc31)[C@H](CO)N2C(=O)C1CCCC1	·	0	0	-3	22*
CCCNC(=O)Nc1ccc2c(c1)OC[C@H](C)N(Cc1ccc(-c3ccccn3)cc1)C[C@@H](C)[C@H](OC)CN(C)C2=O	·	-2	1	-4	25*
COc1ccc(C(=O)NCc2nnc(SCC(=O)NO)n2Cc2ccccc2)cc1	0	·	26*	2	?
COc1ccc(NC(=O)C2CCC(CNS(=O)(=O)c3cccs3)CC2)cc1 (configuration not stated)	-13	1	-2	1	9
O=C1C(Nc2ccc(O)cc2)=C/C(=N/S(=O)(=O)c2cccs2)c2ccccc21	-2	0	63*	1	0
CNC(=O)C[C@H]1CC[C@H]2[C@@H](COC[C@@H](O)CN2Cc2ccccc2F)O1	·	-1	3	0	-3
CN(C)CC(=O)N1CC2(C1)[C@H](c1ccccc1)[C@@H](CO)N2C(=O)C1CCCC1	·	0	0	-5	-1
